# From PubChem
# A selection: hits, their analogues and other compounds. The true share with any hit is near 7.4%.
# Rab9 prom act – Rab9 promoter activation; Huh7 Rab9 promoter-luciferase reporter, luminescence, 24 h; 2.8% of 320,000 active; Potency, µM (series often up to 9.22 µM), inactives show top-dose activation, negative = inhibition, actives largely listed as activators; AID 485297; also: % of control where 0% means no effect; nearly all actives have a fitted effect of over 60% in size
#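 Using Huh7 cells stably transfected with Rab9 promoter–luciferase, compounds were incubated 24 h at 37 °C, 5% CO2; luciferase luminescence was read 10 min after reagent addition.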
# Luc counter – Kinase-Glo luciferase inhibition (counter-screen) | Q27757 | Kinase-Glo luciferase, ATP luminescence, 8 min | Potency, µM (titrated, usually from 38.3 µM), without a hit: at the top dose activity change, negative = inhibition, most hits filed as inhibitors | 0.28% of 200,000 active; also: % is scaled to controls: 0 for no effect and ±100 for the full control effect; nearly all actives have a fitted effect of over 60% in size
#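 Substrate mix (final 50 mM imidazole pH 7.2, 50 mM KCl, 7 mM MgCl2, 10 uM ATP, 0.01% Tween 20, 0.05% BSA) plus pin-tool compound, then Kinase-Glo detection mix; 8 min ambient, luminescence read.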
# ELG1 genotoxic – genotoxicity induction in ELG1-luciferase HEK293T cells; HEK293T ELG1-luciferase reporter, luminescence, 16 h; Potency, µM (highest dose often 46 µM), for inactives: at the highest dose activity change, positive = activation, hits mostly activators; 1.3% of 330,000 active; also: % of control where 0% means no effect; nearly all actives have a fitted effect of over 60% in size
#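 Step 1: seed 2,000 HEK293T ELG1-luciferase cells per well. Step 2: add compound or DMSO, incubate 16 hr at 37 °C. Step 3: ONE-Glo, 30 min at room temperature, read luminescence.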
# NPC1 prom act – NPC1 promoter activation. Huh7 NPC1 promoter luciferase reporter, 24 h. Potency, µM (titrated, usually from 9.22 µM), for the others: top-dose activation, actives largely listed as activators. 2.4% of 320,000 active; also: % of control where 0% means no effect; nearly all actives have a fitted effect of over 60% in size
#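 Stable NPC1-promoter luciferase Huh7 line; cpd (DMSO) 24 h, 37 °C, 5% CO2; Amplite luciferase reagent 10 min RT; luminescence readout. qHTS format.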
# SMN2 splice enh – enhancers of SMN2 splice variant expression | 2.8% of 210,000 active | AID 1458 | HEK293 SMN2-luciferase splicing reporter, luminescence, 30-36 h | Potency, µM (titrated, usually from 46.1 µM), inactives show at the highest dose activity change, positive = activation, usual class: activators; also: % of control where 0% means no effect; nearly all actives have a fitted effect of over 55% in size
#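 HEK293 cells carry an SMN2 minigene-luciferase reporter in which exon 7 inclusion puts luciferase in frame. Cells were seeded at 2000 cells/well, attached for 10-12 hours, then exposed to compounds for 30-36 hours at 37C before ONE-Glo luminescence.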
# FLuc counter – inhibits or activates purified firefly luciferase, miR-21 counter-screen; AID 588342; P08659; purified FLuc, Km substrates, luminescence inhibition; 6.9% of 360,000 active; Potency, µM (top dose mostly 57.5 µM), for inactives: at the top dose activity change, negative = inhibition, actives largely listed as inhibitors;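 also: plate controls were vehicle for no effect and reference inhibitor for full effect; nearly all actives have a fitted effect of over 55% in size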
# Target sequence (P08659 whole entry, looked up): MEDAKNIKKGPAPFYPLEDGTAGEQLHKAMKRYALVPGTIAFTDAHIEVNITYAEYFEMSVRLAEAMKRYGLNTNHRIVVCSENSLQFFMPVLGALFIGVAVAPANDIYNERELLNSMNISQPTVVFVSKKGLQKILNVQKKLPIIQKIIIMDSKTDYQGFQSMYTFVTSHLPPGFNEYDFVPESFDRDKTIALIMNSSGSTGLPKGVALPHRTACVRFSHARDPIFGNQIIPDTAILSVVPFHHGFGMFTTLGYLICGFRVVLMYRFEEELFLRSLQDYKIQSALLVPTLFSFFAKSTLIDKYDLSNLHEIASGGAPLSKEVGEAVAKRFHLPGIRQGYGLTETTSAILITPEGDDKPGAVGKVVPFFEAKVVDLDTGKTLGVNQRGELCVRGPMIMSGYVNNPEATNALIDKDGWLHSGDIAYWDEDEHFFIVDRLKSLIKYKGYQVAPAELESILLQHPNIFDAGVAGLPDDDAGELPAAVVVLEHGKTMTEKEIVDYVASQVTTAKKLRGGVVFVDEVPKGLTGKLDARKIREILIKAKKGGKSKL
#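 Purified P. pyralis luciferase, 10 nM final, with Km-level 10 uM D-luciferin and 10 uM ATP in 50 mM Tris acetate pH 7.5, 10 mM Mg acetate, 0.01% Tween-20, 0.05% BSA; 6-point qHTS titration about 60 µM downward; luminescence read.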
# * hit, by the source's call; ? = inconclusive; · = no result shown; [ ] = another dose, or the depositor's remark. Calls follow the shape of the dose curve; as a rule, active = well fitted curve in the direction sought with a large enough effect; inconclusive = small, poorly fitted or top-dose-only effect, or another doubt; inactive = no such curve, though single readings can be large; an effect the other way counts as inactive or inconclusive. Potency is read from the fitted curve at half-maximal effect.
SMILES,Rab9 prom act,Luc counter,ELG1 genotoxic,NPC1 prom act,SMN2 splice enh,FLuc counter
COc1ccc(O)c(C(=O)/C=C/c2cc3ccccc3o2)c1,-6.8%,·,·,-1.9%,·,?
CCN(CCn1cccn1)C(=O)CCc1nnc(CCCc2ccccc2)o1,2.82µM*,-4.9%,16.4µM*,?,11.2µM*,15.1µM*
COc1ccccc1/C=C/c1nc(C#N)c(N2CCN(C)CC2)o1,·,·,·,·,5.2%,2.9%
Cc1ccc(-c2cc(C(=O)N/N=C/C(Br)=C/c3ccccc3)n[nH]2)o1,21.7%,0.8%,-2.5%,-3.4%,-2.2%,23.9µM*
CC(C)NC(=O)N1CC2(CCN(C(=O)c3ccncc3)CC2)C1,·,-2.6%,·,·,-11.0%,·
Oc1ccc(N=Nc2ccc3c(c2)OCCO3)c2ncccc12,-26.8%,·,?,-22.9%,·,5.36µM*
COCCN=C1NN=C(c2cc(C)n(CC3CCCO3)c2C)CS1 (stereo not given),?,-5.5%,11.9%,28.1%,-16.1%,?
Fc1ccc(OCc2nc(-c3cccs3)no2)cc1,2.51µM*,-1.1%,?,3.16µM*,?,10.7µM*
Cc1ccc(-n2c(C)cc(C(=O)CSc3n[nH]c(N)n3)c2C)cc1,20.4%,-9.0%,0.7%,25.7%,-34.5%,9.53µM*
O=C(Nc1ccc([N+](=O)[O-])cc1)c1ccccc1,3.16µM*,·,14.5%,2.24µM*,·,16.9µM*
Cc1nc(SCc2ccccc2)nc2c1CCC2,?,-0.1%,?,?,11.2µM*,16.9µM*
COc1ccc(-c2nc3c(c4c2C[C@H](c2ccccc2)OC4)CN(C(=O)NCCc2c[nH]c4ccccc24)CC3)c(C)c1,·,-4.8%[7.66 µM],·,·,-1.4%[9.22 µM],·
c1ccc(Cn2ccc(-c3cnc(-c4ccccc4)s3)n2)cc1,1.12µM*,-0.7%,?,1.41µM*,·,1.9µM*
Cc1cc(OCc2nc(-c3cccs3)no2)cc(C)c1Cl,7.2%,-0.2%,9.1%,9.7%,-6.0%,?
COc1ccc(/C=N/Nc2cc(N3CCOCC3)ncn2)c(OC)c1,3.3%,·,3.4%,1.5%,·,-8.7%
O=C(c1ccc2oc(CCCc3ccccc3)nc2c1)N1CCCC1,1.78µM*,·,9.2µM*,3.16µM*,·,8.49µM*
Cc1cccc(/C=C2\CCC(=C3SCCCS3)C2=O)c1,0.0891µM*,?,?,0.316µM*,?,0.0849µM*
C[N+](C)(C)c1ncnc2c1ncn2[C@@H]1CCCCO1,·,-0.4%[7.66 µM],·,·,-11.5%[9.22 µM],·
CCOc1c(Cl)cc(C(=O)Nc2ccccc2C(=O)O)cc1Cl,?,-2.7%,0.6%,24.8%,?,19µM*
CN1C(=O)CC(c2ccco2)Sc2ccccc21 (stereo not given),-22.1%,-4.8%,?,-0.8%,?,-0.6%
N#C/C(=C\c1ccccc1Cl)C(=O)Nc1ccccn1,0.9%,·,-1.3%,1.7%,·,19µM*
CC(C)Cn1c(/C=C/c2ccc(F)cc2)nc2ccccc21,·,·,·,·,17.8µM*,2.39µM*
CCOC(=O)CNC(=O)CSc1ccc(-c2nc3ccccc3[nH]2)cn1,0.0%,·,-1.6%,-1.6%,·,?
Cc1ccc(-c2nc3ccc([N+](=O)[O-])cc3[nH]2)cc1,1.58µM*,-6.3%,?,1.58µM*,1.26µM*,0.849µM*
CCc1nnc(NC(=O)CSc2nccn2-c2ccccc2)s1,-1.9%,-12.9%,-3.3%,-0.2%,-18.8%,-1.0%
SMILES,Rab9 prom act,Luc counter,ELG1 genotoxic,NPC1 prom act,SMN2 splice enh,FLuc counter
CCCCCCCCCCCCCCCC(=O)OCC(O)C1OC(=O)C(O)=C1O (stereo not given),·,0.0%[39.9 µM],·,·,·,·
O=C(N/N=C/c1ccc(Cl)c([N+](=O)[O-])c1)c1ccc2nc[nH]c2c1,-6.1%,-4.5%,-1.1%,-4.4%,-5.9%,?
Cc1ccc(-n2nc3ccc(NC(=O)c4cc5ccccc5o4)cc3n2)cc1,·,·,·,·,21.7%,-5.4%
Cc1cccc(OCCCC(=O)Nc2ccc(Br)cc2)c1,-4.8%,2.3%,1.2%,1.9%,14.1%,-1.5%
CCC(CC)C(=O)Nc1ccc2nc(SCC(=O)N3CCCC3)sc2c1,·,·,·,·,·,-4.8%
COc1ccc(F)cc1S(=O)(=O)Nc1cccc(-c2ccc(N3CCC(C)CC3)nn2)c1,·,·,·,·,·,5.36µM*
CC(C)NC(=O)N1CCCN(c2nc3ccc(Cl)cc3s2)CC1,-9.1%,·,-4.4%,-4.2%,·,?
COc1ccc(NC(=O)c2oc3ccc(S(=O)(=O)N(C)C4CCCCC4)cc3c2C)cc1Cl,·,·,·,·,·,-3.2%
O=C(OCC(=O)N1CCN(c2ccccc2)CC1)c1ccccc1[N+](=O)[O-],3.16µM*,·,5.17µM*,3.55µM*,·,6.75µM*
COc1cccc(Cc2nc3ccccc3nc2SCC(=O)N2CCCc3ccccc32)c1,·,·,·,·,·,2.5%
Cc1ccccc1-c1noc(-c2ccccc2C(=O)N2CCCC2)n1,-1.6%,-1.6%,-2.4%,-4.5%,-13.3%,2.5%
COc1ccc2c(c1)-c1nc(NC(=O)c3ccco3)sc1CC2,19.4%,0.0%,13.2%,13.7%,·,19µM*
Cc1sc(NC(=O)c2ccco2)nc1-c1ccc2c(c1)CC(C)N2C(=O)C1CC1 (stereo not given),12.2%,1.6%,-31.2%,-1.4%,-37.6%,19µM*
COc1ccc(-c2nc3scc(CCNS(=O)(=O)c4ccc(Oc5ccccc5)cc4)n3n2)cc1OC,·,·,·,·,·,-10.7%
Cc1c(C(=O)Nc2nnc(C3CC3)s2)oc2ccccc12,2.24µM*,·,?,3.55µM*,·,4.78µM*
O=C(NCc1ccc(-c2nc3ccccc3s2)cc1)c1ccco1,?,-5.4%,13.8%,?,13.8%,6.01µM*
O=C(Cc1cccs1)N/N=C/c1ccccn1,17.2%,·,2.3%,-0.2%,·,-12.8%
O=C(NCC1COc2ccccc2O1)c1ccc(NC(=O)c2ccco2)cc1 (stereo not given),5.2%,3.2%,0.1%,4.1%,23.4%,1.2%
